CYP2C19 inhib: inhibitors of human CYP2C19; 96,000 compounds, 21% hits; CYP2C19 Supersomes, luciferin-H EGE luminescence, 30 min; inhibition, % at 5 µM; AID 778;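 active = CYP2C19 inhibition above a set limit at 5 µM in the primary screen, cut at about 50% in these data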;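 also: plate controls were negative control wells for no effect and 2.5 mM tranylcypromine positive control for full effect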
Target sequence (P33261 whole entry, looked up): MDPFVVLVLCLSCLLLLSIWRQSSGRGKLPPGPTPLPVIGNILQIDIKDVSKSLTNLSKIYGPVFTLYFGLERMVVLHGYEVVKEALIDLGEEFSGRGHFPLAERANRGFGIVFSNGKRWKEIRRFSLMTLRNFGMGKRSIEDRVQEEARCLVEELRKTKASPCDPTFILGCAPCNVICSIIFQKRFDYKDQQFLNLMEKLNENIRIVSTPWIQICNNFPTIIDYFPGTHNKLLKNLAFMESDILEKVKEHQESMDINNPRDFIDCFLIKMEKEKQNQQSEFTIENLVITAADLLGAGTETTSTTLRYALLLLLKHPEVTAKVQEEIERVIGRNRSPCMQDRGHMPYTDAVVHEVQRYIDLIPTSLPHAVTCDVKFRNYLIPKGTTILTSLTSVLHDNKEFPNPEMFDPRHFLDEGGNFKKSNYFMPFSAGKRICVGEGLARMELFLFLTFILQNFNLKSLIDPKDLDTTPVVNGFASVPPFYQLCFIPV
PTK2B oligo ant: Pyk2 (human) oligomerization antagonism. 99,000 compounds, 0.83% hits. AID 1347419. Q14289. Q293 cells, Pyk2 FERM NanoBiT luminescence; hits give low values. z-score (the deposit names both 25 µM and 10 µM);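 active = Z-score of -3 or lower, scaled per plate to the spread of control and sample wells; inactive = z-score above -3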;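 also: negative z-score means lost luminescence so less FERM oligomerization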
CYP2C19 activ: increases human CYP2C19 enzyme activity. recombinant CYP2C19, luciferin-H EGE luminescence; hits give high values; 0 = fully inhibited enzyme, 1 = untreated enzyme. activation factor at 5 µM. P33261. AID 1025. 96,000 tested, under 10 active;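 active = activation factor of at least 2 at 5 µM in the primary screen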;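 also: 0 = wells with 2.5 mM tranylcypromine and 1 = vehicle-only wells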
CYP2C9 inhib: inhibitors of human CYP2C9 | AID 777 | 96,000 compounds, 20% hits | CYP2C9 Supersomes, luciferin-H conversion, luminescence | P11712 | inhibition, % at 5 µM;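 active = blocking of liver enzyme CYP2C9 beyond about 50% at 5 µM, limit read from the data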
CYP2C9 activ: CYP2C9 (human) activation. P11712. recombinant CYP2C9, luciferin-H conversion, luminescence; hits give high values; factor 1 = untreated enzyme, 0 = blocked. activation factor at 5 µM. 96,000 compounds, 1.4% hits;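 active = activation factor of 2 or more for CYP2C9 at a 5 µM dose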;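 also: 0 = sulfaphenazole-blocked wells and 1 = vehicle-only wells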
* = called active by the depositor; nt = not tested or not shown. Hits are enriched below; roughly 28% of the tested compounds scored in any of these assays.

SMILES	CYP2C19 inhib	PTK2B oligo ant	CYP2C19 activ	CYP2C9 inhib	CYP2C9 activ
CC(=O)c1cccc(NC(=O)N2CCCC2C(=O)NC2CCCCC2)c1 (stereo not drawn)	20	1.5	0.8	22	0.8
N#Cc1c(-c2ccc(Cl)cc2Cl)nc2n(c1=O)CCS2	93*	-0.96	0.1	62*	0.4
O=C(Cc1cccs1)Nc1ccc(C(=O)O)cc1	17	0.18	0.8	2	1
Cc1ccc(N2CCN(S(=O)(=O)N(C)C)CC2)c(C)c1	86*	nt	0.1	64*	0.4
C=CCn1c(SCC(=O)NCc2ccc3c(c2)OCO3)nnc1C1COc2ccccc2O1 (stereo not drawn)	65*	2.6	0.4	53*	0.5
CCOc1ccc(NC(=O)N[C@@H](CCSC)C(=O)OC)cc1	-18	-0.61	1.2	-13	1.1
CN(C)CC(C)(C)NS(=O)(=O)c1ccc(Cl)cc1	56*	-0.01	0.4	-5	1
COc1ccc(CC(=O)Nc2cccc(-c3nnc(-c4cccc(C)c4)o3)c2)cc1OC	98*	-2	0	88*	0.1
Cc1csc(NC(=O)C2CCN(C(=O)CSc3nnc(C)n3Cc3ccccc3)CC2)n1	36	-0.06	0.6	43	0.6
Cc1nn(Cc2ccc(F)cc2)c(C)c1NC(=O)c1noc2c1CCCCC2	56*	-0.34	0.4	77*	0.2
CCc1ccccc1NC(=O)c1cc(-c2cccc(O)c2)on1	5	nt	1	-379	4.8*
O=C(CSc1nc(-c2ccccc2)cc(C(F)(F)F)n1)N1CCOCC1	3	-0.75	1	8	0.9
Cn1c(-c2ccc(F)cc2)cnc1NCc1ccccc1	32	0.01	0.7	3	1
CCOc1cc(CNc2ccc3c(c2)CCC3)ccc1OC	56*	nt	0.4	23	0.8
CC1CCc2c(sc3ncnc(NCCCOC(C)C)c23)C1 (stereo not drawn)	98*	-0.26	0	89*	0.1
CCCNC(=O)N1CCC(C(=O)c2ccc(Cl)cc2)CC1	7	0.81	0.9	11	0.9
CCOc1ccc(NCc2nnc(SCc3ccccc3Cl)n2-c2ccccc2)cc1	46	-0.37	0.5	38	0.6
C=CCn1c(SCC(=O)Nc2c(C)cccc2C)nnc1-c1ccncc1	72*	2.4	0.3	24	0.8
O=C(NCCSc1c[nH]c2ccccc12)C1CC1	16	nt	0.8	25	0.7
COC(=O)c1cc2occc2n1CC(=O)N(C)C1CCCCC1	35	0.3	0.7	-2	1
Cc1cc(C)cc(OCC(=O)NNC(=O)CCC(=O)NCc2ccccc2)c1	nt	-0.92	nt	nt	nt
CCOC(=O)C(C(C)=O)C(c1ccc(OC)cc1)C(C(C)=O)C(=O)OCC (stereo not drawn)	-8	-0.1	1.1	-18	1.2
CCOc1ccc(NC(=O)c2cc3c(=O)n(C)c4ccccc4c3n2C)cc1	32	nt	0.7	84*	0.2
CN1CCN(C(=O)c2ccccc2-c2nc(-c3ccc(Cl)cc3)no2)CC1	27	-0.01	0.7	56*	0.4
Clc1ccc(OCCSCc2nc3ccccc3[nH]2)cc1	64*	2.1	0.4	57*	0.4
SMILES	CYP2C19 inhib	PTK2B oligo ant	CYP2C19 activ	CYP2C9 inhib	CYP2C9 activ
O=C(CCC(=O)NNC(=S)Nc1ccccc1)NCc1ccccc1	-11	1.2	1.1	0	1
CN(C1CCCCC1)S(=O)(=O)c1ccc(NC(=S)NC(=O)c2cccs2)cc1	44	-1.3	0.6	36	0.6
O=C(Nc1ccccc1C(F)(F)F)C1CC(=O)N(c2ccccc2F)C1 (stereo not drawn)	16	-0.32	0.8	13	0.9
CC(=O)Nc1cccc(-c2csc(NCc3ccco3)n2)c1	48	-0.03	0.5	39	0.6
CSC1=NCCN1C(=O)c1ccc(Br)o1	9	nt	0.9	2	1
Cn1ncc([N+](=O)[O-])c1C(=O)N1CCOCC1	5	0.25	1	-1	1
CCN(CCCNC(=O)Cn1ncc2c(=O)oc3ccccc3c21)c1cccc(C)c1	64*	nt	0.4	70*	0.3
CS(=O)(=O)N1CCN(C(=O)c2ccc(-c3ccccc3)cc2)CC1	-16	-0.31	1.2	-15	1.2
Cc1ccc(Cn2c(-c3nonc3N)nc3ccccc32)cc1	22	-0.27	0.8	31	0.7
Cc1cccc(C)c1OCC(=O)N/N=C/c1ccc2c(c1)OCO2	8	0.9	0.9	6	0.9
Cc1ccc(CCNC(=O)Cn2cccc2)cc1	76*	0.36	0.2	22	0.8
O=C(COc1ccccc1)Nc1cc(C(F)(F)F)ccc1N1CCCC1	33	-0.73	0.7	18	0.8
Cc1csc(=O)n1CCC(=O)O	-20	-0.6	1.2	-33	1.3
CCN(CC)C(c1ccc(C)cc1)c1nnnn1C1CCCCC1 (stereo not drawn)	95*	0.29	0.1	78*	0.2
Cc1cccc(CCNS(=O)(=O)c2ccc3c(c2)oc(=O)n3C)c1	89*	0.65	0.1	-43	1.4
c1ccc(CCNc2ccc3nncn3n2)cc1	64*	nt	0.4	-9	1.1
COc1ccccc1N(CC(=O)Nc1cccnc1)S(=O)(=O)c1ccccc1	90*	-1.6	0.1	100*	0
CC(NC(=O)CSc1nc(=O)cc(N)n1CCc1ccccc1)c1ccccc1 (stereo not drawn)	27	-0.4	0.7	17	0.8
Oc1ccc(C2Nc3cccc4cccc(c34)N2)c(O)c1	66*	-0.82	0.3	nt	nt
COc1cc(NS(=O)(=O)c2ccc(NC(=O)COc3ccc(C)cc3)cc2)nc(OC)n1	25	-0.14	0.7	82*	0.2
O=S(=O)(c1ccc(C2CCCCC2)cc1)N1CCCC1	-2	-1.6	1	22	0.8
CC(=O)c1c(C)[nH]c(C(=O)N2CCc3ccccc32)c1C	69*	-0.62	0.3	69*	0.3
O=S(Cc1cc(Sc2ccccc2)nc(-c2ccccc2)n1)c1ccccc1 (stereo not drawn)	98*	-1.2	0	94*	0.1
Cc1cc(C)n(S(=O)(=O)c2ccc(Cl)c(Cl)c2Cl)n1	69*	0.76	0.3	-73	1.7
CCOc1ccc(S(=O)(=O)N2c3ccccc3CC2C)cc1 (stereo not drawn)	52*	-1.8	0.5	94*	0.1
CCCOc1ccccc1C1CC(=O)Nc2cc3c(cc21)OCCO3 (stereo not drawn)	nt	-2.2	nt	nt	nt
CC1=C(C(=O)Nc2ccccn2)C(c2ccc(N(C)C)cc2)n2ncnc2N1 (stereo not drawn)	-3	1.8	1	9	0.9
COC(=O)COc1ccc(S(=O)(=O)Nc2ccc3c(c2)OCO3)cc1	99*	0.17	0	93*	0.1
CCOC(=O)c1ccc(NC(=O)c2ccc(CO)c(C(=O)NC3CCN(C(=O)OCC)CC3)c2)cc1	18	-0.67	0.8	25	0.7
C=CCn1c(CNC(=O)c2cccs2)nnc1SCC(=O)Nc1ccc(C(=O)O)cc1	-5	0.9	1	-3	1

Screening results deposited in PubChem by Sanford-Burnham Center for Chemical Genomics.
